12-LOX inh: Primary qHTS assay for inhibitors of human arachidonate 12S-lipoxygenase (ALOX12): Round 2; AID 1671190, 2021; hit rate 1.1% among 580,000; Polyunsaturated fatty acid lipoxygenase ALOX12 (Homo sapiens), P18054; Potency, µM (doses to about 108 µM), actives largely listed as inhibitors; purified 12hLO, xylenol orange hydroperoxide absorbance
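Hydroperoxide product was detected by ferrous iron/xylenol orange as the 573 to 405 nm absorbance ratio. Arachidonic acid at 40 uM (final) was turned over for 30 min at room temperature by 150 nM human 12hLO, pH 7.0 Hepes buffer, after 15 min compound preincubation.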
POLH inh: qHTS for Inhibitors of Polymerase Eta; DNA polymerase eta (Homo sapiens), Q9Y253; recombinant Pol eta, fluorescent DNA replication assay; Potency, µM (titrated, usually from 114 µM), actives largely listed as inhibitors; hit rate 1.2% among 390,000
Target sequence (Q9Y253 whole entry, looked up): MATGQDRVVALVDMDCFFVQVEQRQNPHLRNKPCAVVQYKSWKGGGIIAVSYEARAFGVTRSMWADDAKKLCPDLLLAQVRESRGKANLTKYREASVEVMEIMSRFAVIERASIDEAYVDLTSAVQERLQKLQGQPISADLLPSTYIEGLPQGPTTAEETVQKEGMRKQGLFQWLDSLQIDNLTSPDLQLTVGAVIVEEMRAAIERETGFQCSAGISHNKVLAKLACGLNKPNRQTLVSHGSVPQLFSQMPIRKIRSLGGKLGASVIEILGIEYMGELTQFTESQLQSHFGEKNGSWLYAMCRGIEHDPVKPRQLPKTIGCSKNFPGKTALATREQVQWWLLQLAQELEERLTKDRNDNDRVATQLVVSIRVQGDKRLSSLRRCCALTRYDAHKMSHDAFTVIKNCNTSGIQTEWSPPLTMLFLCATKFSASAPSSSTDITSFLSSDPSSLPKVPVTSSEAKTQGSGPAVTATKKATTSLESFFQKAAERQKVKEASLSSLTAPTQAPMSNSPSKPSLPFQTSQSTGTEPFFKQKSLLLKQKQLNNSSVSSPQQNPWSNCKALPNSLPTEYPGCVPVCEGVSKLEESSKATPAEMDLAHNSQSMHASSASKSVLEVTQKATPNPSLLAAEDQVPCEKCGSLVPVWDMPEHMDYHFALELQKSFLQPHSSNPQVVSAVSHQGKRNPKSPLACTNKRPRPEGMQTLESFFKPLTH
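Pol eta (10 nM) was preincubated with compounds for 15 min at room temperature, after which fluorescent replication substrate (50 nM final) was added to start the reaction. Fluorescence was read kinetically at 0 and 10 min.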
POLI inh: qHTS for Inhibitors of Polymerase Iota. Pol iota fluorescent replication assay, 10 min. hit rate 1% among 390,000. DNA polymerase iota (Homo sapiens), Q9UNA4. Potency, µM (titrated, usually from 115 µM), actives largely listed as inhibitors
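Fluorescent replication assay read twice, at 0 min and 10 min after adding 50 nM (final) substrate. Enzyme (10 nM) and compounds were first incubated 15 min at room temperature; enzyme-free buffer wells were negative controls.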
Pol beta inh: qHTS Assay for Inhibitors of DNA Polymerase Beta; P06746; Pol beta primer extension/strand displacement, fluorescence kinetic; Potency, µM (series often up to 114 µM), most hits filed as inhibitors; hit rate 1.3% among 340,000; AID 485314, 2010
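Pol beta (10 nM) was preincubated with compound for 15 min at room temperature. The reaction was then started with 50 nM substrate and read immediately and after a further 10 min at room temperature.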
PI5P4K alpha inh: qHTS for Inhibitors of phosphatidylinositol 5-phosphate 4-kinase (PI5P4K); PI5P4Kalpha enzyme, ADP-Glo luminescence, 60 min; active compounds read low; max response, %; hit rate 1.2% among 330,000; active = max response of -50% or lower; inconclusive = between -30% and -50%; inactive = -30% or higher; note: value at the top dose of about 77 µM
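Compounds were pin-transferred onto PI5P4Kalpha and substrate in HEPES pH 7.4 buffer with EGTA, CHAPS and 5% DMSO. ATP (5 microM final) started the reaction, which ran 60 minutes at room temperature before ADP-Glo detection.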
Pol kappa inh: qHTS for Inhibitors of Polymerase Kappa | AID 588579, 2011 | Potency, µM (titrated, usually from 107 µM), actives largely listed as inhibitors | purified Pol kappa, fluorescent DNA synthesis assay, 10 min | DNA polymerase kappa (Homo sapiens), Q9UBT6 | hit rate 0.53% among 400,000
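Inhibition of 10 nM Pol kappa is measured by a fluorescent read-out at 0 and 10 min following addition of 50 nM substrate (final), with a 15-min room-temperature compound preincubation.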
A number is an active result; ! = not active in a repeat; [ ] = another dose, or the depositor's remark. Most compounds without a hit are left out; they make up all but 2.9% or so of the library. Unless noted, calls come from the whole dose curve; as a rule, active = well fitted inhibition curve with a large enough effect; inconclusive = small, poorly fitted or top-dose-only effect, or another doubt; inactive = no such curve, though single readings can be large or run the other way.

How did COc1ccccc1OCc1nc2c(n1Cc1ccccc1)C(=O)N(Cc1cccc(Cl)c1)CCN2 do in these assays?
12-LOX inh: inactive

What do the screens show for `Cc1cccc(/C=C/C(=O)c2cc3ccccc3oc2=O)c1`?
12-LOX inh: inactive

How did O=c1cc(CO)oc(CN2CCN(c3ccccc3)CC2)c1O do in these assays?
12-LOX inh: inconclusive; POLH inh: inactive; POLI inh: inactive; Pol beta inh: inactive; PI5P4K alpha inh: inactive; Pol kappa inh: inactive

What do the screens show for `COc1ccc([C@H]2CC(=O)C=C(c3cccc(Cl)c3O)C2)cc1OC`?
12-LOX inh: 22.4µM; POLH inh: inactive; POLI inh: inactive; PI5P4K alpha inh: inactive; Pol kappa inh: inactive

How did c1ccc2sc(SSc3nc4ccccc4s3)nc2c1 do in these assays?
12-LOX inh: 4.96µM; Pol kappa inh: inactive[19.4 µM]

What do the screens show for `CCOC(=O)c1c(C)c(C(=O)NCc2ccco2)c(C)n1CC`?
12-LOX inh: inactive; POLH inh: inactive; POLI inh: inactive; Pol beta inh: inactive; PI5P4K alpha inh: inactive; Pol kappa inh: inactive

What do the screens show for `Cc1ccccc1CNC(=O)c1cnc2ccccc2n1`?
12-LOX inh: 4.5µM

Results for Cc1ccc(CSc2nnc(SCC(=O)N/N=C/c3c[nH]c4ccccc34)s2)cc1 ?
12-LOX inh: inactive; POLH inh: inconclusive; POLI inh: 3.55µM; Pol beta inh: 7.94µM; PI5P4K alpha inh: inactive; Pol kappa inh: inactive

Results for O=C(CSc1nnc(SCc2ccccc2Cl)s1)N/N=C/c1c[nH]c2ccccc12 ?
12-LOX inh: inactive; POLH inh: inconclusive; POLI inh: inactive; Pol beta inh: inactive; PI5P4K alpha inh: inactive; Pol kappa inh: inactive

What do the screens show for `Cc1nc2ccccc2cc1C(=O)O`?
12-LOX inh: 7.9µM!; POLH inh: inactive; POLI inh: inactive; Pol beta inh: inactive; PI5P4K alpha inh: inactive; Pol kappa inh: inactive

How did C/C(N)=C(/C#N)C(=O)CSc1nnc(COc2ccccc2Cl)o1 do in these assays?
12-LOX inh: inactive; POLH inh: inconclusive; POLI inh: 89µM; Pol beta inh: 40µM; PI5P4K alpha inh: inconclusive; Pol kappa inh: inactive

Results for CCCCN(CCCC)C(=O)c1ccc(N)cc1 ?
12-LOX inh: 15.8µM

Results for O=C(NCC(c1ccco1)N1CCc2ccccc2C1)c1ccc(Br)cc1 (configuration not stated) ?
12-LOX inh: 11µM; POLH inh: inactive; POLI inh: inactive; PI5P4K alpha inh: inactive; Pol kappa inh: inactive

What do the screens show for `Cc1ccc(NC(=S)NCc2ccc3c(c2)OCO3)c(C)c1`?
12-LOX inh: 39.8µM; POLH inh: inactive; POLI inh: inactive; Pol beta inh: inactive; PI5P4K alpha inh: inactive; Pol kappa inh: inactive

How did CC(C)(C)c1[nH]nc2c1C(c1ccncc1)C(C#N)=C(N)O2 (configuration not stated) do in these assays?
12-LOX inh: inactive; POLH inh: inactive; POLI inh: inactive; Pol beta inh: inactive; PI5P4K alpha inh: -51; Pol kappa inh: inactive

How did O=c1c2c(-c3ccccc3)csc2ncn1/N=C/c1cccc([N+](=O)[O-])c1O do in these assays?
12-LOX inh: inactive; POLH inh: inactive; POLI inh: inactive; Pol beta inh: inactive; PI5P4K alpha inh: -102.9; Pol kappa inh: inactive

What do the screens show for `C#CCOC(=O)c1ccccc1C(=O)O`?
12-LOX inh: inactive; POLH inh: inactive; POLI inh: 79µM; Pol beta inh: inactive; PI5P4K alpha inh: inactive; Pol kappa inh: inactive

What do the screens show for `CCc1ccc(-c2cc(C(F)F)n3ncc(C#N)c3n2)cc1`?
12-LOX inh: inactive

How did Cc1cccc(-c2nc(-c3ccc(Br)cc3)no2)c1 do in these assays?
12-LOX inh: inactive

What do the screens show for `O=C(N/N=C/c1ccsc1)c1cccs1`?
12-LOX inh: inactive

What do the screens show for `C=CC(C)(CCC=C(C)C)OC(=O)CC` (configuration not stated)?
12-LOX inh: inactive

Results for Oc1ccc(/C=N/N(Cc2ccccc2)c2ccccc2)c(O)c1O ?
12-LOX inh: 39.8µM; POLH inh: inactive; POLI inh: inactive; Pol beta inh: 6.31µM; PI5P4K alpha inh: -76.2; Pol kappa inh: inactive

What do the screens show for `O=C(C[C@@H]1CCNC[C@@H]1Cc1cc(COc2ccccc2)on1)N1CCC(n2c(=O)[nH]c3ccccc32)CC1`?
12-LOX inh: inactive

Results for N#Cc1c(O)c2c(-c3ccc(-c4ccccc4O)cc3)csc2[nH]c1=O ?
12-LOX inh: 24.3µM

How did CCCN1C(=O)/C(=C/c2c(N3CCNC(=O)C3CC(=O)OC)nc3c(C)cccn3c2=O)SC1=S (configuration not stated) do in these assays?
Pol beta inh: 89µM

How did Cc1cccc2c(N=Nc3ccc(S(=O)(=O)Nc4ccc(Cl)cc4)cc3[N+](=O)[O-])c(O)[nH]c12 do in these assays?
12-LOX inh: inconclusive; POLH inh: inactive; POLI inh: inactive; Pol beta inh: inactive; PI5P4K alpha inh: -74; Pol kappa inh: inactive

Results for O=C(/C=C/c1ccco1)Nc1cccc2cccnc12 ?
12-LOX inh: inconclusive; POLH inh: 28µM; POLI inh: 6.3µM; Pol beta inh: 40µM; PI5P4K alpha inh: -82; Pol kappa inh: 28µM

Results for O=C1C=C(NCCN2CCOCC2)CC(c2ccco2)C1 (configuration not stated) ?
12-LOX inh: inactive

How did Cc1cc(NC(=O)c2cc(-c3ccc(Br)cc3)nc3ccccc23)nn1C do in these assays?
12-LOX inh: inactive

Results for O=C(CNC(=O)/C=C/c1ccco1)N=Nc1c(O)[nH]c2ccccc12 ?
12-LOX inh: inactive; POLH inh: inactive; POLI inh: inactive; Pol beta inh: 8.91µM; PI5P4K alpha inh: inactive; Pol kappa inh: inactive

Results for CC(NC(=O)c1nccnc1N)c1cccc(Br)c1 (configuration not stated) ?
12-LOX inh: inactive

How did C/C=C\C(=O)Nc1cccc(C2=NOC3(C2)C[C@@H](C(N)=O)N(C(=O)C2(C)CC2)C3)c1 (some centres not stated) do in these assays?
12-LOX inh: inactive; POLH inh: inactive; POLI inh: inactive; Pol beta inh: inactive; PI5P4K alpha inh: inactive; Pol kappa inh: inactive

Screens (PubChem)
